Source: PubChem BioAssay AID1159580 (chemical genetic matrix, 2015)
About 2,000 (36%) of roughly 5,500 compounds were called active. Not shown: some 18% with an inconclusive outcome. No stated cut-off is given here; in the data, active means normalized growth mostly below about 0.91 (no sharp cut-off); inconclusive means no clear call, values can overlap the other calls; inactive means mostly above about 0.92. Some of the results follow.

Test: chemical genetic growth profiling, strain panel (AID 1159580);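 further: tested at 20 µM; growth read once vehicle control cultures reached saturation at 30 °C; 1 = growth at the plate median or of vehicle wells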
Conditions: S. cerevisiae deletion strains, growth OD
[1] = locus YAL021C, strain ccr4, stronger effect = lower value
[2] = locus YAL026C, strain drs2, stronger effect = lower value
[3] = locus YAL030W, strain snc1, stronger effect = lower value
[4] = locus YBL061C, strain skt5, stronger effect = lower value
[5] = locus YBR009C, strain hhf1, stronger effect = lower value
[6] = locus YBR023C, strain chs3, stronger effect = lower value
[7] = locus YBR171W, strain sec66, stronger effect = lower value
[8] = locus YBR231C, strain swc5, stronger effect = lower value
[9] = locus YBR279W, strain paf1, stronger effect = lower value
[10] = locus YCL011C, strain gbp2, stronger effect = lower value
[11] = locus YCL016C, strain dcc1, stronger effect = lower value
[12] = locus YCL061C, strain MRC1, stronger effect = lower value
[13] = locus YCL069W, strain vba3, stronger effect = lower value
[14] = locus YCR088W, strain abp1, stronger effect = lower value
[15] = locus YDL005C, strain med2, stronger effect = lower value
[16] = locus YDL040C, strain nat1, stronger effect = lower value
[17] = locus YDR001C, strain nth1, stronger effect = lower value
[18] = locus YDR069C, strain doa4, stronger effect = lower value
[19] = locus YDR137W, strain rgp1, stronger effect = lower value
[20] = locus YDR159W, strain sac3, stronger effect = lower value
[21] = locus YDR297W, strain sur2, stronger effect = lower value
[22] = locus YDR334W, strain swr1, stronger effect = lower value
[23] = locus YDR335W, strain msn5, stronger effect = lower value
[24] = locus YDR392W, strain spt3, stronger effect = lower value
[25] = locus YEL003W, strain gim4, stronger effect = lower value
[26] = locus YEL037C, strain rad23, stronger effect = lower value
[27] = locus YEL061C, strain CIN8 (second series), stronger effect = lower value
[28] = locus YER015W, strain faa2, stronger effect = lower value
[29] = locus YER016W, strain bim1, stronger effect = lower value
[30] = locus YER111C, strain swi4, stronger effect = lower value
[31] = locus YER155C, strain BEM2 (second series), stronger effect = lower value
[32] = locus YFR010W, strain ubp6, stronger effect = lower value
[33] = locus YGL167C, strain pmr1, stronger effect = lower value
[34] = locus YGL173C, strain kem1, stronger effect = lower value
[35] = locus YGL227W, strain vid30, stronger effect = lower value
[36] = locus YGL240W, strain doc1, stronger effect = lower value
[37] = locus YGL253W, strain hxk2, stronger effect = lower value
[38] = locus YHR013C, strain ard1, stronger effect = lower value
[39] = locus YHR027C, strain rpn1, stronger effect = lower value
[40] = locus YHR030C, strain SLT2, stronger effect = lower value
[41] = locus YHR079C, strain IRE1, stronger effect = lower value
[42] = locus YHR142W, strain chs7, stronger effect = lower value
[43] = locus YJL092W, strain hpr5, stronger effect = lower value
[44] = locus YJL095W, strain BCK1 (second series), stronger effect = lower value
[45] = locus YJL095W, strain BCK1, stronger effect = lower value
[46] = locus YJL115W, strain asf1, stronger effect = lower value
[47] = locus YJL129C, strain trk1, stronger effect = lower value
[48] = locus YJL154C, strain vps35, stronger effect = lower value
[49] = locus YJL164C, strain tpk1, stronger effect = lower value
[50] = locus YJL166W, strain qcr8, stronger effect = lower value
[51] = locus YJL187C, strain SWE1, stronger effect = lower value
[52] = locus YJR066W, strain TOR1, stronger effect = lower value
[53] = locus YKL160W, strain elf1, stronger effect = lower value
[54] = locus YKR026C, strain gcn3, stronger effect = lower value
[55] = locus YKR091W, strain srl3, stronger effect = lower value
[56] = locus YLL001W, strain dnm1, stronger effect = lower value
[57] = locus YLL026W, stronger effect = lower value
[58] = locus YLL041C, strain sdh2, stronger effect = lower value
[59] = locus YLR027C, strain aat2, stronger effect = lower value
[60] = locus YLR113W, strain HOG1, stronger effect = lower value
[61] = locus YLR221C, strain rsa3, stronger effect = lower value
[62] = locus YLR258W, strain gsy2, stronger effect = lower value
[63] = locus YLR262C, strain YPT6 (second series), stronger effect = lower value
[64] = locus YLR320W, strain mms22, stronger effect = lower value
[65] = locus YLR342W, strain FKS1, stronger effect = lower value
[66] = locus YLR357W, strain rsc2, stronger effect = lower value
[67] = locus YLR370C, strain arc18, stronger effect = lower value
[68] = locus YLR384C, strain iki3, stronger effect = lower value
[69] = locus YML120C, strain ndi1, stronger effect = lower value
[70] = locus YMR058W, strain fet3, stronger effect = lower value
[71] = locus YMR125W, strain sto1, stronger effect = lower value
[72] = locus YMR129W, stronger effect = lower value
[73] = locus YMR205C, strain PFK2, stronger effect = lower value
[74] = locus YMR231W, strain pep5, stronger effect = lower value
[75] = locus YNL071W, strain lat1, stronger effect = lower value
[76] = locus YNL183C, strain NPR1, stronger effect = lower value
[77] = locus YNL209W, strain ssb2, stronger effect = lower value
[78] = locus YNL248C, strain rpa49, stronger effect = lower value
[79] = locus YNL322C, strain KRE1 (second series), stronger effect = lower value
[80] = locus YNR049C, strain mso1, stronger effect = lower value
[81] = locus YOR001W, strain rrp6, stronger effect = lower value
[82] = locus YOR070C, strain gyp1, stronger effect = lower value
[83] = locus YOR080W, strain dia2, stronger effect = lower value
[84] = locus YOR083W, strain WHI5, stronger effect = lower value
[85] = locus YOR106W, strain vam3, stronger effect = lower value
[86] = locus YOR231W, strain MKK1, stronger effect = lower value
[87] = locus YOR265W, strain rbl2, stronger effect = lower value
[88] = locus YOR270C, strain vph1, stronger effect = lower value
[89] = locus YOR290C, strain snf2, stronger effect = lower value
[90] = locus YPL051W, strain arl3, stronger effect = lower value
[91] = locus YPL078C, strain atp4, stronger effect = lower value
[92] = locus YPL106C, strain sse1, stronger effect = lower value
[93] = locus YPL240C, strain hsp82, stronger effect = lower value
[94] = locus YPL256C, strain CLN2, stronger effect = lower value

Measured: normalized growth

O=c1cc(-c2ccc(O)cc2)oc2cc(O)ccc12
inactive: [1] 0.967 | [2] 0.95 | [3] 0.959 | [4] 0.967 | [5] 0.929 | [6] 0.958 | [7] 0.981 | [8] 0.974 | [9] 0.974 | [10] 0.948 | [11] 0.976 | [12] 0.976 | [13] 0.969 | [14] 0.957 | [15] 0.963 | [16] 0.968 | [17] 0.96 | [18] 0.949 | [19] 0.925 | [20] 0.866 | locus YDR195W, strain ref2 0.963 | [21] 0.966 | [22] 0.954 | [23] 0.984 | [24] 0.853 | [25] 0.972 | [26] 0.952 | [27] 0.949 | [28] 0.973 | [29] 0.976 | [30] 0.961 | [31] 0.897 | [32] 0.941 | [33] 0.945 | [34] 0.972 | [35] 0.941 | [36] 0.958 | [37] 0.98 | [38] 0.925 | [39] 0.957 | [40] 0.948 | [41] 0.935 | [42] 0.935 | [43] 0.97 | [44] 0.968 | [45] 0.969 | [46] 0.968 | [47] 0.915 | [48] 0.975 | [49] 0.962 | [50] 0.969 | [51] 0.964 | [52] 0.938 | [53] 0.973 | [54] 0.945 | [55] 0.964 | [56] 0.958 | [57] 0.96 | [58] 0.976 | [59] 0.953 | [60] 0.918 | [61] 0.974 | [62] 0.956 | [63] 0.926 | [64] 0.937 | [65] 0.954 | [66] 0.944 | [67] 0.948 | [68] 0.961 | [69] 0.948 | [70] 0.965 | [71] 0.941 | [72] 0.966 | [73] 0.922 | [74] 0.966 | [75] 0.972 | [76] 0.924 | [77] 0.973 | [78] 0.971 | [79] 0.956 | [80] 0.964 | [81] 0.979 | [82] 0.971 | [83] 0.968 | [84] 0.982 | [85] 0.946 | [86] 0.942 | [87] 0.975 | [88] 0.833 | [89] 0.921 | [90] 0.984 | [91] 0.963 | [92] 0.937 | [93] 0.955 | [94] 0.944

O=c1cc(-c2ccc(O)cc2)oc2cc(O)cc(O)c12
inactive: [1] 0.995 | [2] 0.978 | [3] 0.99 | locus YAL040C, strain CLN3, stronger effect = lower value 0.976 | [4] 1 | [5] 1.01 | [6] 0.993 | [7] 0.997 | [8] 1 | [9] 0.994 | [10] 0.999 | [11] 0.998 | [12] 1.01 | [13] 0.989 | [14] 0.987 | [15] 0.995 | [16] 0.99 | [17] 0.981 | [18] 0.966 | [19] 1.04 | [20] 0.975 | locus YDR195W, strain ref2 0.955 | [21] 0.993 | [22] 0.98 | [23] 0.996 | locus YDR363W, strain ESC2, stronger effect = lower value 0.998 | [24] 0.922 | [25] 0.997 | [26] 0.981 | [27] 0.985 | locus YER002W, strain NOP16, stronger effect = lower value 0.987 | [28] 0.986 | [29] 0.98 | [30] 0.989 | [31] 0.975 | [32] 0.966 | [33] 0.974 | [34] 1 | [35] 0.989 | [36] 1 | [37] 0.973 | locus YGR229C, strain SMI1, stronger effect = lower value 1.01 | [38] 1.01 | [39] 0.997 | [40] 1.02 | [41] 0.996 | [42] 0.98 | [43] 0.988 | [44] 0.996 | [45] 1.02 | [46] 0.978 | [47] 0.995 | [48] 0.977 | [49] 1.03 | [50] 1.01 | [51] 0.998 | [52] 0.954 | [53] 1.01 | [54] 0.972 | [55] 0.985 | [56] 1.03 | [57] 0.993 | [58] 0.997 | [59] 0.998 | [60] 0.95 | [61] 0.992 | [62] 1 | [63] 1.05 | [64] 1.01 | [65] 0.993 | [66] 0.918 | [67] 0.981 | [68] 0.98 | [69] 0.984 | [70] 0.97 | [71] 0.973 | [72] 0.989 | [73] 1.03 | [74] 0.996 | [75] 0.993 | locus YNL175C, strain NOP13, stronger effect = lower value 1.01 | [76] 0.943 | locus YNL197C, strain WHI3, stronger effect = lower value 0.981 | [77] 0.998 | locus YNL224C, strain SQS1, stronger effect = lower value 0.982 | [78] 0.989 | [79] 0.977 | [80] 0.989 | [81] 1 | [82] 1 | [83] 0.986 | locus YOR083W, strain WHI5 (second series), stronger effect = lower value 0.954 | [84] 1.02 | [85] 0.999 | [86] 1.02 | [87] 0.998 | [88] 0.988 | [89] 0.96 | [90] 0.999 | [91] 1 | [92] 0.955 | [93] 0.995 | [94] 1.01
